Our source for the growth values is PubChem BioAssay (NCI).

Common to all, as to assay: NCI-60 one-dose screen, 48 h (100 = growth as untreated, 0 = no growth, -100 = all killed)
For one assay, the system named is HT29 colon. To be noted: 10 µM unless noted.
Another assay has as its system SNB-75 CNS. To be noted: 10 µM unless noted.
Another assay deals with SNB-19 CNS. The following applies: 10 µM unless noted.
A further assay relates to U251 CNS. The following applies: 10 µM unless noted.
The next assay has as its system PC-3 prostate. The following applies: 10 µM unless noted.
In a further assay the test system is SK-MEL-5 melanoma. The following applies: 10 µM unless noted.
Another assay relates to UACC-62 melanoma. The following applies: 10 µM unless noted.
In another assay the test system is LOX IMVI melanoma. To be noted: 10 µM unless noted.
The next assay relates to SK-MEL-28 melanoma. To be noted: 10 µM.
The next assay relates to SK-MEL-2 melanoma. The following applies: 10 µM unless noted.
The test system of the next assay is EKVX NSCLC. The following applies: 10 µM unless noted.
A further assay concerns SN12C renal. To be noted: 10 µM unless noted.
In a further assay the test system is UO-31 renal. The following applies: 10 µM unless noted.
A further assay deals with TK-10 renal. To be noted: 10 µM unless noted.
In the next assay the test system is ACHN renal. The following applies: 10 µM unless noted.
Another assay relates to CAKI-1 renal. To be noted: 10 µM unless noted.
The next assay has as its system A498 renal. The following applies: 10 µM unless noted.
Another assay relates to CCRF-CEM leukemia. The following applies: 10 µM unless noted.
The next assay deals with MOLT-4 leukemia. To be noted: 10 µM unless noted.
Another assay deals with SR leukemia. The following applies: 10 µM unless noted.

About 83,000 compounds went through this panel and 20% of them were active in at least one assay; those are over-represented in the sample as a whole.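 Method: cells in 96-well plates; compound added at one concentration; 48 h incubation; percent growth measured; values under 10 scored active.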 A number with no mark means an inactive call. The source made the active and inactive calls.

`CCN1C(=O)N(CC)C2Nn3c(s/c(=C4\C(=O)N(C(C)C)c5ccccc54)c3=O)=NC21` (stereo not drawn): the growth in the assay on HT29 colon was 11.6%; in the assay with SNB-75 CNS it was 60.2%; in the assay with SNB-19 CNS, 46.4%; in the assay on U251 CNS it was 28.1%; in the assay on PC-3 prostate, 26.3%; with SK-MEL-5 melanoma, 41.4%. Also, the growth is 36.4% with UACC-62 melanoma; 40.6% with LOX IMVI melanoma; 55.1% in the assay with SK-MEL-28 melanoma; 72.9% with SK-MEL-2 melanoma; 29.9% in the assay on EKVX NSCLC; 47.7% in the assay with SN12C renal. The growth with UO-31 renal was 55.8%; in the assay on TK-10 renal it was 86.6%; with ACHN renal, 43.1%; in the assay with CAKI-1 renal it was 45.9%; in the assay with A498 renal it was 37.4%; with CCRF-CEM leukemia it was 19.3%. Also, the figures for the growth in the assay with MOLT-4 leukemia and in the assay with SR leukemia were 19.6% and 21.2%, respectively.
For the compound `NCCNc1nc2ccccc2c2c(=O)c3cc(F)cc(Cl)c3sc12`, the growth is -64.3% (active) with HT29 colon; 44.6% with SNB-75 CNS; 81.4% with SNB-19 CNS; -84.3% (active) in the assay on U251 CNS; -70.4% (active) in the assay on PC-3 prostate; 85.5% with SK-MEL-5 melanoma. The growth is 44.8% in the assay with UACC-62 melanoma; -92.1% (active) with LOX IMVI melanoma; -89.8% (active) with SK-MEL-28 melanoma; 99.1% with SK-MEL-2 melanoma; -68.5% (active) in the assay on EKVX NSCLC; -83.7% (active) in the assay on SN12C renal. Also, the growth was -93.7% (active) with UO-31 renal; -30.6% (active) in the assay on TK-10 renal; -94.7% (active) with ACHN renal; -96.3% (active) in the assay on CAKI-1 renal; 46.9% in the assay on A498 renal; -28.1% (active) in the assay on CCRF-CEM leukemia. The growth is 29.1% in the assay on MOLT-4 leukemia and -27.7% (active) with SR leukemia.
In the case of `Nc1no[n+]([O-])c1-c1nnc2c(n1)-c1ccccc1C2=O`, the growth is 57.1% with HT29 colon; 95% in the assay with SNB-75 CNS; 84.5% with SNB-19 CNS; 88% in the assay with U251 CNS; 33.6% in the assay on PC-3 prostate; 19.7% in the assay with SK-MEL-5 melanoma. In addition, the growth in the assay with UACC-62 melanoma was 64.3%; with LOX IMVI melanoma, 27.5%; in the assay on SK-MEL-28 melanoma, 81.4%; in the assay on SK-MEL-2 melanoma it was 86.9%; in the assay on EKVX NSCLC, 63.8%; in the assay on SN12C renal, 15.6%. In addition, the growth in the assay with UO-31 renal is 37%; in the assay with TK-10 renal, 151%; with ACHN renal, 16%; in the assay on CAKI-1 renal, 72.4%; in the assay with A498 renal it was 91%; with CCRF-CEM leukemia, 35.5%. Further, the growth in the assay on MOLT-4 leukemia was 5.49% (active); in the assay on SR leukemia, 3.68% (active).
`Nc1nc(N)c2c(n1)NC1(C=C(O)c3ccccc31)C1=C(N2)c2ccccc2C1=O` (stereo not drawn): the growth in the assay on HT29 colon is 125%; with SNB-75 CNS it was 169%; in the assay with SNB-19 CNS, 103%; in the assay on U251 CNS, 103%; in the assay on PC-3 prostate, 107%; in the assay with SK-MEL-5 melanoma, 108%. Also, the growth in the assay with UACC-62 melanoma was 110%; in the assay with LOX IMVI melanoma, 94.3%; with SK-MEL-28 melanoma, 108%; in the assay on SK-MEL-2 melanoma, 112%; in the assay with EKVX NSCLC, 113%; in the assay on SN12C renal, 102%. The growth in the assay with UO-31 renal is 77.1%; in the assay with TK-10 renal, 142%; in the assay with ACHN renal, 96.1%; in the assay with CAKI-1 renal it was 83.8%; in the assay on A498 renal, 109%; in the assay on CCRF-CEM leukemia it was 97.3%. In the assay on SR leukemia, the growth is 134%.
Take `COc1cccc(/C(C#N)=C/c2nc3c(N4CCOCC4)nc(Cl)nc3n2C)c1`: the growth in the assay on HT29 colon is -49.8% (active); with SNB-75 CNS it was -17.2% (active); with SNB-19 CNS, 55.6%; in the assay with U251 CNS it was -15.1% (active); with PC-3 prostate, -27.4% (active); in the assay on SK-MEL-5 melanoma, 4.5% (active). Besides, the growth was -62.3% (active) with UACC-62 melanoma; -88.2% (active) in the assay on LOX IMVI melanoma; -77.5% (active) in the assay with SK-MEL-28 melanoma; -29.7% (active) in the assay on SK-MEL-2 melanoma; -77.3% (active) in the assay on EKVX NSCLC; 12.8% with SN12C renal. The growth with UO-31 renal is -95.9% (active); with TK-10 renal, -65.6% (active); with ACHN renal, -98% (active); in the assay on CAKI-1 renal, -92.1% (active); with A498 renal it was -2.48% (active); with CCRF-CEM leukemia it was 2.67% (active). Besides, the growth with SR leukemia was 5.6% (active).
In the case of `COc1cc(/C=C2\CN(S(=O)(=O)c3ccccc3)C/C(=C\c3cc(CN4CCCC4)c(O)c(OC)c3)C2=O)cc(CN2CCCC2)c1O`, the growth in the assay with HT29 colon was -9.09% (active); with SNB-75 CNS it was 20.2%; in the assay on SNB-19 CNS it was 12.2%; with U251 CNS, -21.7% (active); in the assay with PC-3 prostate it was 8.85% (active); in the assay with SK-MEL-5 melanoma it was 20.7%. In addition, the growth was -60% (active) in the assay on UACC-62 melanoma; -75.4% (active) in the assay on LOX IMVI melanoma; 10.5% in the assay on SK-MEL-28 melanoma; -0.727% (active) with SK-MEL-2 melanoma; 24.7% in the assay with EKVX NSCLC; -25.8% (active) in the assay with SN12C renal. The growth with UO-31 renal is 34.7%; in the assay on TK-10 renal, 26.8%; in the assay with ACHN renal, 12.1%; in the assay on CAKI-1 renal it was 75.3%; in the assay with A498 renal, 8.57% (active); with CCRF-CEM leukemia, 7.45% (active). The growth with MOLT-4 leukemia was 1.22% (active); in the assay on SR leukemia, 17.5%.
As to `COc1cc(/C=C2\CN(C)C/C(=C\c3cc(CN4CCCCC4)c(O)c(OC)c3)C2=O)cc(CN2CCCCC2)c1O`, the growth is 3.56% (active) in the assay with HT29 colon; 66.9% with SNB-75 CNS; 70.9% in the assay on SNB-19 CNS; 15% in the assay with U251 CNS; 32.7% with PC-3 prostate; 70.6% with SK-MEL-5 melanoma. For the same compound, the growth in the assay on UACC-62 melanoma is 60.6%; in the assay on LOX IMVI melanoma it was 5.17% (active); with SK-MEL-28 melanoma it was 93.5%; with SK-MEL-2 melanoma it was 73.2%; in the assay on EKVX NSCLC it was 46%; in the assay with SN12C renal, 38.2%. The growth in the assay with UO-31 renal was 57%; in the assay on TK-10 renal, 57.6%; in the assay with ACHN renal, 39%; in the assay on CAKI-1 renal, 55.9%; in the assay on A498 renal it was 71.1%; in the assay with CCRF-CEM leukemia it was 19.9%. In addition, the results for the growth with MOLT-4 leukemia and in the assay on SR leukemia were 16.5% and 28.5%, respectively.
On to `O=C(O)c1cn(C2CC2)c2cc(N3CCN(C(=O)C[n+]4ccccc4)CC3)c(F)cc2c1=O`, for which the growth in the assay with HT29 colon was 109%; with SNB-75 CNS, 97.2%; in the assay on SNB-19 CNS it was 99.4%; in the assay with U251 CNS, 92.4%; with PC-3 prostate, 106%; in the assay on SK-MEL-5 melanoma it was 101%. The growth in the assay with UACC-62 melanoma is 105%; in the assay with LOX IMVI melanoma, 98.1%; in the assay on SK-MEL-28 melanoma, 112%; in the assay with SK-MEL-2 melanoma, 96.5%; with EKVX NSCLC, 94.4%; in the assay on SN12C renal it was 97.5%. Further, the growth in the assay with UO-31 renal is 88.1%; in the assay on TK-10 renal, 99.3%; with ACHN renal, 103%; with CAKI-1 renal it was 94.3%; with A498 renal, 87.6%; with CCRF-CEM leukemia, 97.4%. Besides, the results for the growth in the assay on MOLT-4 leukemia and in the assay on SR leukemia were 104% and 107%, respectively.
